# Among all 140,000 compounds or so, about 840 (0.6%) were called active. The sample holds actives, similar compounds and a random draw of the others, so the mix is not that of the screen.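 Rule for the calls: active = viability gain under doxorubicin at or above a set limit, the compound median plus 3 SD (cut at about 4.7% in these data); inactive = the rest.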
# Test: H69AR viability gain despite doxorubicin, primary screen, MRP-1 activator project, H69AR cells, CellTiter-Glo (AID 799);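 note: MRP-1 overexpressing cells given doxorubicin 25 µM after compound pretreatment; 18-22 h compound pretreatment then 72 h with doxorubicin before readout; 0% = doxorubicin-only wells and 100% = vehicle-treated cells without doxorubicin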
# Conditions: viability rescue, at 10 µM, stronger effect = higher value
row,Compound,viability increase
1,Cc1cccc(-n2ncc3c(N4CCc5ccccc54)ncnc32)c1,-0.96% (inactive)
2,Cc1ccccc1-n1c(C)cc(/C=C2\NC(=O)NC2=O)c1C,-4.81% (inactive)
3,O=C(NCc1ccco1)C1CCCN(S(=O)(=O)c2ccccc2)C1 (stereo not given),0.35% (inactive)
4,CCN(CC(=O)NCCc1ccccc1)S(=O)(=O)c1ccc(C)cc1,-2.77% (inactive)
5,O=C(CSc1nc2ccccc2[nH]1)N/N=C/C=C\c1ccccc1[N+](=O)[O-],-1.58% (inactive)
6,N#CC1(NC(=O)COc2ccc3oc4ccccc4c3c2)CCCCC1,0% (inactive)
7,Cc1cccc2cc(CN(C(=O)c3cccs3)c3ccccc3)c(=O)[nH]c12,-0.07% (inactive)
8,COCC(C)n1c(C)cc(C(=O)CSc2cc(C)c3ccccc3n2)c1C (stereo not given),0.22% (inactive)
9,CC(=O)Cc1nsc(NC(=O)c2ccc(COc3ccc(C)cc3)o2)n1,-0.06% (inactive)
10,CCC1(C)Cc2c(sc3[nH]c(=S)n(Cc4ccccc4)c(=O)c23)CO1 (stereo not given),-3.87% (inactive)
11,O=C(COc1ccc2oc3c(c2c1)CCCC3)Nc1ccccn1,5.27% (active)
12,CC(=O)NC1C(OCc2ccccc2)OC(COC(C)=O)C(OC(C)=O)C1OC(C)=O (stereo not given),-1.54% (inactive)
13,COc1ccc(NC(=O)CCN2CCCC2)c(OC)c1,1.66% (inactive)
14,O=C(Nc1ccn(Cc2ccccc2F)n1)c1ccc(COc2ccc(Cl)cc2Cl)o1,10.6% (active)
15,COc1nc(NCc2ccc(Cl)cc2)nc(OC)n1,5.12% (active)
16,Cc1cccc2cc(CN(Cc3cccs3)C(c3nnnn3C3CCCC3)C(C)C)c(=O)[nH]c12 (stereo not given),-3.53% (inactive)
17,CCCN(CC1COc2ccccc2O1)C(=S)Nc1ccc(C)cc1 (stereo not given),-0.89% (inactive)
18,O=C(N/N=C\c1ccc(-c2ccc(Cl)c(Cl)c2)o1)C(=O)N1CCCC1,1.06% (inactive)
19,CCC(C(=O)OCC(=O)Nc1c(Cl)cc(Cl)cc1Cl)c1ccccc1 (stereo not given),0.97% (inactive)
20,Clc1cccc(CN2COc3c(cc(Cl)c4cccnc34)C2)c1,-5.22% (inactive)
21,CC(C)(C)C1CCC(OC(=O)CCC(=O)Nc2ccccc2)CC1 (stereo not given),3.57% (inactive)
22,COc1cc(NC(=S)NCCSc2ccc(C)cc2)cc(OC)c1,-3.24% (inactive)
23,CNC(=O)NC(=O)C(OC(=O)c1cccc(S(=O)(=O)N2CCCCC2)c1)c1ccccc1 (stereo not given),-2.3% (inactive)
24,CCn1c2ccccc2c2cc(NC(=O)COC(=O)c3ccccc3Br)ccc21,-1.59% (inactive)

row,Compound,viability increase
1,CCOc1ccc(OCC)c(-c2c(=O)n(OCc3ccc(Cl)cc3)c3ccccc3[n+]2[O-])c1,7.22% (active)
2,Cc1noc(C)c1C(=O)OCC(=O)/C=C1\N(C)c2ccccc2C1(C)C,-1.22% (inactive)
3,CCC(=O)N1CCN=C1SCc1ccc(F)cc1,5.28% (active)
4,O=C(c1ccco1)N1CCN=C1SCc1cccc(Cl)c1,1.42% (inactive)
5,CCOc1ccc(Nc2nc(Cl)nc(N3CCN(c4ccc(OC)cc4)CC3)n2)cc1,1.19% (inactive)
6,Cc1ccc(CSCC(N)C(=O)O)cc1 (stereo not given),1.44% (inactive)
7,CCn1c(SCC(=O)Nc2ccc(C)cc2)nc2nc3c(cc2c1=O)CCCC3,0.07% (inactive)
8,Cc1cccc(CC(=O)N2CCN=C2SCc2ccc([N+](=O)[O-])cc2)c1,-3.9% (inactive)
9,CN(C)CCCNC(=S)NCc1ccc(Cl)cc1,-0.81% (inactive)
10,Cc1ccc(O)c(-c2cc(C(=O)NCc3ccccc3)[nH]n2)c1,-1.43% (inactive)
11,Oc1c(C(c2cccs2)N2CCN(c3ccc(F)cc3)CC2)sc2ncnn12 (stereo not given),10.6% (active)
12,O=C(Nc1ccn(Cc2ccc(F)cc2)n1)c1ccncc1,1.75% (inactive)
13,Cc1ccc(C2=N/C(=C\c3ccc(OS(=O)(=O)c4ccc(C)cc4)cc3)C(=O)O2)cc1,-1.26% (inactive)
14,COc1ccc(-n2ncc3c(N4CCc5ccccc54)ncnc32)cc1,-1.22% (inactive)
15,C/C(=N/NC(=S)Nc1ccccc1)c1ccc2c(c1)OCO2,7.99% (active)
16,COc1ccc(NC(=O)CC2COc3ccccc3O2)c(OC)c1 (stereo not given),4.96% (active)
17,Cc1ccc(N2C(=O)C(Cc3ccccc3)NC2=S)cc1 (stereo not given),-0.7% (inactive)
18,Cc1cccc(NC(=O)CSc2nc3c(c(=O)[nH]2)CCCC3)c1C,-0.17% (inactive)
19,O=C1NC(=Nc2ccc(Cl)cc2)SC1Cc1cccc(Cl)c1Cl (stereo not given),6.35% (active)
20,C=CCNC(=O)c1ccccc1NC(=O)c1ccc(Cl)c(S(=O)(=O)Nc2cccc(C)c2C)c1,5.97% (active)
21,CCOC(=O)NC(=O)CSc1nnc(SCCC(=O)O)s1,1.73% (inactive)
22,Cc1cccc(C)c1-n1c(C)cc(/C=C2\C(=O)NN(c3ccccc3)C2=O)c1C,7.89% (active)
23,Cc1c(C2=CCN(S(=O)(=O)c3ccc(Cl)cc3)CC2)c2ccccc2n1C,-0.07% (inactive)
24,CCOc1ccc(/C=N/OCC(=O)NCc2cccs2)cc1,0% (inactive)

row,Compound,viability increase
1,CN(Cc1cccs1)C(=O)Cc1c[nH]c2ccccc12,-2.21% (inactive)
2,COc1ccc(NS(=O)(=O)c2ccc(NC(=S)NC(=O)/C=C/c3ccc(C)cc3)cc2)nn1,-3.16% (inactive)
3,CCOc1ccc(Oc2nc(C)cc(OC)n2)nn1,0.08% (inactive)
4,c1ccc2c(CSCc3nc4ccccc4[nH]3)cccc2c1,-0.17% (inactive)
5,CSCCC1NC2(C(=O)Nc3ccc(Cl)cc32)[C@@H]2C(=O)N(C3CCCC3)C(=O)[C@H]12 (stereo not given in full),-3.72% (inactive)
6,CCn1cc(/C=C2/SC(=S)NC2=O)c(C)n1,-3.74% (inactive)
7,CCc1nccn1S(=O)(=O)c1cccc([N+](=O)[O-])c1,1.01% (inactive)
8,Cc1ccc(CC2S/C(=C(/C#N)C(=O)N3CCOCC3)N(c3ccccc3)C2=O)cc1 (stereo not given),7.14% (active)
9,Cn1c(=O)c(Sc2ccc(Cl)cc2)c(O)c2ccccc21,-2.5% (inactive)
10,Cc1scc(C(=O)NNC(=S)NCC(C)C)c1C,0.83% (inactive)
11,Cn1ncc(Br)c1C(=O)NCc1cccs1,-2.03% (inactive)
12,Cc1cc(C)cc(C(=O)N2CCN=C2SCc2ccc([N+](=O)[O-])cc2)c1,-4.17% (inactive)
13,CN1/C(=C\C(=O)c2cccnc2Cl)C(C)(C)c2ccccc21,-0.96% (inactive)
14,CCCCOc1ccc(C(=O)N/C(=C/C=C/c2ccccc2)C(=O)N2CCOCC2)cc1,-4.14% (inactive)
15,CCN(C(=O)COC(=O)c1c(NC(C)=O)sc(C)c1C)C1CCS(=O)(=O)C1 (stereo not given),-2.05% (inactive)
16,CC(C)(C)NC(=O)c1cccc(NC(=O)Cc2ccc(Br)cc2)c1,5.31% (active)
17,CC1CCc2sc(C(=O)N/N=C/C3CCCCC3)cc2C1 (stereo not given),-1.48% (inactive)
18,C/C(=N\NC(=S)NCc1ccccc1)c1ccc(Cl)cc1,-2.64% (inactive)
19,COc1ccc(CC(=O)Nc2ccc(C(=O)NC(C)(C)C)cc2)cc1,0.14% (inactive)
20,Cc1ccc(C)c(NS(=O)(=O)c2ccc(OCC(=O)NCc3cccnc3)cc2)c1,-4.52% (inactive)
21,Cn1cc(C(=O)NCc2ccccc2F)cn1,-0.72% (inactive)
22,Cc1ccc(S(=O)(=O)Nc2ccc3ncccc3c2)cc1,5.23% (active)
23,Cc1ccc(N2C(=O)C3C(c4ccccc4)(C2=O)C3(c2ccccc2)c2ccccc2)cc1 (stereo not given),5.37% (active)
24,CC(C)COP(=O)(c1ccc(N(C)C)cc1)C(Nc1ccccc1)c1cccnc1 (stereo not given),-3.48% (inactive)

row,Compound,viability increase
1,O=C(CSCc1ccc(Cl)cc1)N1CCCCC1,0.74% (inactive)
2,O=C1CSC2=NCN(c3ccccc3)CN12,8.4% (active)
3,COc1nc(N(C)C)nc(N2CC(=O)N(CCNS(=O)(=O)c3ccc(C)cc3)C2=N)n1,-2.66% (inactive)
4,CCCC(=O)Nc1cccc(NC(=S)NC(=O)C(C)Oc2ccc(Cl)cc2Cl)c1 (stereo not given),-2.06% (inactive)
5,Clc1ccc(COn2c(-c3ccc(Cl)cc3Cl)nc3ncccc32)cc1,-3.46% (inactive)
6,CCCOc1ccc(Cn2ccnc2)cc1[N+](=O)[O-],-1.18% (inactive)
7,Cc1ccc2nc(SCc3cn4c(C)cc(C)nc4n3)[nH]c2c1,0% (inactive)
8,COc1ccc(Cl)cc1NC(=O)Cn1nc(-c2ccc(C)cc2)n(C)c1=S,-3.24% (inactive)
9,CCC1CCCCN1C(=S)Nc1ccc(SC(F)F)cc1 (stereo not given),1.82% (inactive)
10,O=C1CCCC(O)=C1N=Nc1ccc2ncsc2c1,-2.88% (inactive)
11,Cc1ccn(-c2cccc(-n3ccc(C)n3)n2)n1,1.12% (inactive)
12,COc1ccc(C(=O)Nc2ccccc2C(=O)N/N=C/c2ccccc2OC)cc1,-3.65% (inactive)
13,C=CCNc1nc(C)nc(OC)n1,0.38% (inactive)
14,CCCc1c(C)nc2c(Br)cccc2c1Cl,0.38% (inactive)
15,O=C(NCc1cccs1)C(=O)NCC1OCCCN1S(=O)(=O)c1ccc(F)cc1 (stereo not given),-1.49% (inactive)
16,CC(=O)Nc1ccn(Cc2c(F)cccc2Cl)n1,-1.03% (inactive)
17,Cc1cccc(C(=O)Nc2ccc(CC(=O)O)cc2)c1,-0.27% (inactive)
18,COc1ccc(-c2nn(-c3ccccc3)cc2C(=O)Nc2nc(CC(C)=O)ns2)cc1,6.77% (active)
19,CCC1(C)Cc2c(sc3nc(SC)nc(N)c23)CO1 (stereo not given),-0.12% (inactive)
20,Oc1c(C(c2ccco2)N2CCC3(CC2)OCCO3)sc2ncnn12 (stereo not given),0.05% (inactive)
21,COc1ccc2nc(Nc3nc4ccc(NC(C)=O)cc4s3)sc2c1,-4.94% (inactive)
22,CC1CCN(C(=O)c2ccc(S(=O)(=O)Cc3cc(F)ccc3F)c([N+](=O)[O-])c2)CC1,-4.87% (inactive)
23,CCc1nnc(NC(=O)C2CCCN2S(=O)(=O)c2ccccc2)s1 (stereo not given),12.4% (active)
